Reference: PubChem BioAssay (NCI)
About 83,000 compounds went through this panel and 20% of them were active in at least one assay; those are over-represented in the sample as a whole.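 Percent growth is the endpoint: 0 to 100 indicates growth inhibition (40 means 60% inhibition), 0 means no net growth, and negative values indicate cell death.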 Active and inactive are the calls of the source. Rule for the calls: active = growth percent below 10; inactive = the rest.

Experiments:
Test in all cases: NCI-60 one-dose screen, 48 h (100 = growth as untreated, 0 = no growth, -100 = all killed)
Settings in all cases: 10 µM unless noted
SK-MEL-2 melanoma = system: SK-MEL-2 melanoma
EKVX NSCLC = system: EKVX NSCLC
SN12C renal = system: SN12C renal
UO-31 renal = system: UO-31 renal
TK-10 renal = system: TK-10 renal
ACHN renal = system: ACHN renal
CAKI-1 renal = system: CAKI-1 renal
A498 renal = system: A498 renal
CCRF-CEM leukemia = system: CCRF-CEM leukemia
MOLT-4 leukemia = system: MOLT-4 leukemia

Measured: growth

COc1c(-c2cc(-c3ccc(C)o3)[nH]c(=O)n2)c(O)cc2occc12
inactive: SK-MEL-2 melanoma 69.6% | EKVX NSCLC 69.8% | SN12C renal 63.6% | UO-31 renal 71.5% | TK-10 renal 104% | ACHN renal 89.9% | CAKI-1 renal 63.8% | A498 renal 54.1% | CCRF-CEM leukemia 77.8% | MOLT-4 leukemia 41.1%

CN(C)c1ccc(/C=C(\C#N)c2nc3ccccc3n2C)cc1
inactive: SK-MEL-2 melanoma 46.6% | EKVX NSCLC 28.3% | SN12C renal 54% | UO-31 renal 46.2% | TK-10 renal 37.7% | ACHN renal 55.3% | CAKI-1 renal 13.7% | CCRF-CEM leukemia 31.2% | MOLT-4 leukemia 29.5%

CCN(CC)CCCC(C)Nc1cnc(C(=O)Nc2ccc(Cl)c3cccnc23)cn1 (stereo not drawn)
active: ACHN renal -54.8% | CCRF-CEM leukemia 5.29% | MOLT-4 leukemia 2.9%
inactive: SK-MEL-2 melanoma 57.8% | EKVX NSCLC 66.1% | SN12C renal 31.7% | UO-31 renal 23.8% | TK-10 renal 57.6% | A498 renal 54%

COc1ccc(/C(=C\c2ccc3c(c2)OCO3)C(=O)Nc2nc3ccc(F)cc3s2)cc1OC
inactive: SK-MEL-2 melanoma 95.7% | EKVX NSCLC 103% | SN12C renal 115% | UO-31 renal 68.5% | TK-10 renal 119% | ACHN renal 97.5% | CAKI-1 renal 86.5% | A498 renal 98.3% | MOLT-4 leukemia 94.4%

Fc1ccc2nc(-c3ccc(-c4noc(-c5ccc(Cl)cc5)n4)cc3)[nH]c2c1
inactive: SK-MEL-2 melanoma 105% | EKVX NSCLC 107% | SN12C renal 110% | UO-31 renal 83.9% | TK-10 renal 115% | ACHN renal 110% | CAKI-1 renal 102% | A498 renal 81% | MOLT-4 leukemia 89.8%

CC(=O)O[C@H]1[C@H](CC#CC#CC[C@@H]2C[C@]3(C)[C@H]4CC=C5[C@H]6[C@@H](C)[C@H](C)CC[C@]6(C(=O)NCCN(CCN)CCN)CC[C@@]5(C)[C@]4(C)CC[C@H]3C(C)(C)[C@H]2OC(C)=O)C[C@]2(C)[C@H]3CC=C4[C@H]5[C@@H](C)[C@H](C)CC[C@]5(C(=O)NCCN(CCN)CCN)CC[C@@]4(C)[C@]3(C)CC[C@H]2C1(C)C
active: EKVX NSCLC -6.42%
inactive: SK-MEL-2 melanoma 67% | SN12C renal 51.9% | UO-31 renal 33.7% | TK-10 renal 110% | ACHN renal 75.9% | CAKI-1 renal 35% | A498 renal 122% | CCRF-CEM leukemia 19.8% | MOLT-4 leukemia 26.8%

COc1ccc(-n2nc(C(=O)NCC(=O)Nc3nc4cc(OC)ccc4s3)c3ccccc3c2=O)cc1
active: SK-MEL-2 melanoma -19.9% | UO-31 renal -0.0591% | TK-10 renal -41.9% | ACHN renal -1.26% | A498 renal -2.05%
inactive: EKVX NSCLC 30.4% | SN12C renal 41.7% | CCRF-CEM leukemia 92.7% | MOLT-4 leukemia 58.5%

C=CCn1c(SCC(=O)Nc2ccc(C(=O)/C=C/c3ccc(Cl)cc3)cc2)nnc1-c1ccc(Cl)cc1
inactive: SK-MEL-2 melanoma 100% | EKVX NSCLC 86.6% | SN12C renal 78.8% | UO-31 renal 61.7% | TK-10 renal 90.8% | ACHN renal 101% | A498 renal 83.8% | CCRF-CEM leukemia 96.5% | MOLT-4 leukemia 68.4%

COc1ccc(C2C3CCc4ccccc4C3=NN2C(=O)c2cc(OC)c(OC)c(OC)c2)cc1O (stereo not drawn)
inactive: SK-MEL-2 melanoma 75.4% | EKVX NSCLC 89.6% | SN12C renal 114% | UO-31 renal 79.9% | TK-10 renal 101% | ACHN renal 98.1% | CAKI-1 renal 101% | CCRF-CEM leukemia 88.9% | MOLT-4 leukemia 90.5%

O=C1C2=C(C(=O)c3c(O)ccc(O)c31)N(c1ccc(N3CCOCC3)nc1)Cc1ccccc1O2
active: SK-MEL-2 melanoma -42.1% | EKVX NSCLC -9.79% | SN12C renal -85.2% | UO-31 renal -100% | TK-10 renal -98.7% | ACHN renal -100% | A498 renal -50.1% | CCRF-CEM leukemia -10.1% | MOLT-4 leukemia -24.4%

Cc1ccc(O)c(Cc2ccccc2)c1
inactive: SK-MEL-2 melanoma 93.8% | EKVX NSCLC 116% | SN12C renal 90.3% | UO-31 renal 84% | TK-10 renal 100% | ACHN renal 100% | A498 renal 99.9% | CCRF-CEM leukemia 103%

COc1ccc(Nc2ncccc2C(=O)NCc2cn(Cc3cc(OC)cc(OC)c3)nn2)cc1
inactive: SK-MEL-2 melanoma 89.5% | EKVX NSCLC 92.5% | SN12C renal 109% | UO-31 renal 65.7% | TK-10 renal 108% | ACHN renal 93.8% | CAKI-1 renal 101% | A498 renal 95.8% | MOLT-4 leukemia 82.7%

CCN(CC)CCCC(C)Nc1cnc(C(=O)Nc2cccc3ccc(OC)nc23)cn1 (stereo not drawn)
active: ACHN renal -86.5% | CCRF-CEM leukemia -7.65%
inactive: SK-MEL-2 melanoma 70.5% | EKVX NSCLC 104% | SN12C renal 78.5% | UO-31 renal 69.1% | TK-10 renal 91% | CAKI-1 renal 94.7% | A498 renal 46.2% | MOLT-4 leukemia 53.4%

Cn1c(=O)c2c3c(oc2c2ccccc21)C(=O)c1ccccc1C3=O
inactive: SK-MEL-2 melanoma 92.6% | EKVX NSCLC 70.7% | SN12C renal 81.8% | UO-31 renal 54.8% | TK-10 renal 94.5% | ACHN renal 75.5% | A498 renal 93.3% | CCRF-CEM leukemia 19.1%
active: MOLT-4 leukemia 2.39%

CC(=O)N[C@@H](CCC(N)=O)C(=O)O
inactive: SK-MEL-2 melanoma 118% | EKVX NSCLC 107% | SN12C renal 85.7% | UO-31 renal 65.7% | TK-10 renal 107% | ACHN renal 94.7% | CAKI-1 renal 73.8% | A498 renal 86.6% | MOLT-4 leukemia 95.3%

O=C(NC1CC1)c1ccc(-c2nc3ccc4[nH]ncc4c3c3c2CCCC3)cc1
inactive: EKVX NSCLC 55.6% | SN12C renal 48.4% | UO-31 renal 25.9% | ACHN renal 17.1% | CCRF-CEM leukemia 29.7% | MOLT-4 leukemia 38.8%
active: SK-MEL-2 melanoma 2.88% | TK-10 renal 8.68% | CAKI-1 renal 0.658% | A498 renal -5.47%

COc1ccc2[nH]c(O)c(/C=c3/ccc4c(c3)N=C(c3ccc(F)cc3)N=4)c2c1
inactive: SK-MEL-2 melanoma 110% | EKVX NSCLC 80.4% | SN12C renal 50.2% | UO-31 renal 63.2% | TK-10 renal 116% | ACHN renal 31.2% | A498 renal 92.9% | CCRF-CEM leukemia 42.5% | MOLT-4 leukemia 67.7%

OC(c1cc(-c2ccc(C(F)(F)F)cc2)nc(-c2ccc(C(F)(F)F)cc2)c1)C1CCCCN1 (stereo not drawn)
active: SK-MEL-2 melanoma -66.6% | EKVX NSCLC -65.4% | SN12C renal -78.5% | UO-31 renal -83.6% | TK-10 renal -90.6% | ACHN renal -73.4% | A498 renal -80.5% | CCRF-CEM leukemia -56.2% | MOLT-4 leukemia -57.5%

O=C(Nc1ccc(Cl)c(C(F)(F)F)c1)c1ccc(Nc2ccc(Cl)nn2)cc1
inactive: SK-MEL-2 melanoma 83.3% | EKVX NSCLC 55.7% | SN12C renal 78.9% | TK-10 renal 68.1% | ACHN renal 52.4% | A498 renal 51.6% | CCRF-CEM leukemia 44.8% | MOLT-4 leukemia 43.7%
active: UO-31 renal 0.31%

O=C(Nc1cnc(C(F)(F)F)cn1)c1cc(Cl)ccc1O
active: SK-MEL-2 melanoma -27.6% | EKVX NSCLC 7.75% | SN12C renal 5.36% | UO-31 renal -5.6% | TK-10 renal 1.77% | ACHN renal 3.85% | A498 renal -53.5% | MOLT-4 leukemia 1.24%
inactive: CCRF-CEM leukemia 14.9%

C=C(CN1CC=CCC1)[C@@H]1CC[C@]2(C(=O)OC)CC[C@]3(C)[C@H](CC[C@@H]4[C@@]5(C)CC[C@H](OC(C)=O)C(C)(C)[C@@H]5CC[C@]43C)[C@@H]12
inactive: SK-MEL-2 melanoma 103% | EKVX NSCLC 109% | SN12C renal 92.8% | UO-31 renal 86.4% | TK-10 renal 121% | ACHN renal 102% | CAKI-1 renal 81.2% | A498 renal 113% | CCRF-CEM leukemia 82.7% | MOLT-4 leukemia 82.1%

C=C(C)C1CCC2(C(=O)O)CCC3(C)C(CCC4C5(C)CCC(O)C(C)(C)C5CCC43C)C12 (stereo not drawn)
active: CAKI-1 renal -5.47% | CCRF-CEM leukemia 3.16%
inactive: SK-MEL-2 melanoma 25.4% | EKVX NSCLC 48.1% | SN12C renal 26.8% | UO-31 renal 21.5% | TK-10 renal 12.8% | ACHN renal 24.2% | MOLT-4 leukemia 11.3%

CCCCCCCCCCCCCCCC1=NCC[N+]1(CCO)CCO
inactive: SK-MEL-2 melanoma 85.2% | EKVX NSCLC 72.3% | SN12C renal 67% | UO-31 renal 42.1% | TK-10 renal 66.6% | ACHN renal 67.1% | CAKI-1 renal 79.5% | A498 renal 86.8% | MOLT-4 leukemia 43%

CCCCCNCCCCCNc1cc(OC)cc2cccnc12
inactive: SK-MEL-2 melanoma 99% | EKVX NSCLC 101% | SN12C renal 92.7% | UO-31 renal 46% | TK-10 renal 78.7% | ACHN renal 94.3% | A498 renal 75% | CCRF-CEM leukemia 95.2%

COc1cc(-c2n/c(=C\c3c(O)[nH]c4cc(Cl)ccc34)cc3c2=Nc2ccccc2-3)cc(OC)c1OC
inactive: SK-MEL-2 melanoma 72.9% | EKVX NSCLC 64.1% | SN12C renal 78.4% | UO-31 renal 74.9% | TK-10 renal 63% | ACHN renal 59.6% | CAKI-1 renal 69.1% | A498 renal 94.5% | MOLT-4 leukemia 70.6%

COc1cc(OC)cc(-c2n/c(=C\c3c(O)[nH]c4ccc(Cl)cc34)cc3c2=Nc2ccccc2-3)c1
inactive: SK-MEL-2 melanoma 100% | EKVX NSCLC 91.9% | SN12C renal 93.5% | UO-31 renal 66.4% | TK-10 renal 116% | ACHN renal 81.3% | CAKI-1 renal 82.1% | A498 renal 94.2% | MOLT-4 leukemia 30.5%

CO[C@@]12[C@@H]3NC3CN1C1=C(C(=O)C(N)=C(C)C1=O)[C@@H]2COC(N)=O (stereo partly drawn)
inactive: EKVX NSCLC 49.6% | SN12C renal 24.6% | CCRF-CEM leukemia 27.1%
active: SK-MEL-2 melanoma -11.2% | UO-31 renal 5.54% | TK-10 renal 9.47% | ACHN renal -10.3% | A498 renal -82.9%

COc1ccc(-c2cn(-c3cccc(C(=O)/C=C/c4ccc(O)c(OC)c4)c3)c(=O)[nH]2)cc1
active: ACHN renal -47.8% | CCRF-CEM leukemia 9.57% | MOLT-4 leukemia 5.6%
inactive: SK-MEL-2 melanoma 30% | EKVX NSCLC 40.8% | SN12C renal 14.2% | UO-31 renal 19% | TK-10 renal 35.6% | CAKI-1 renal 24.6%

O=C(/C=C/c1cccc([N+](=O)[O-])c1)c1ccc(Nc2nc(N3CCCCC3)nc(N3CCCCC3)n2)cc1
inactive: SK-MEL-2 melanoma 105% | EKVX NSCLC 92.3% | SN12C renal 96.3% | UO-31 renal 75.1% | TK-10 renal 108% | ACHN renal 102% | A498 renal 80.9% | CCRF-CEM leukemia 104% | MOLT-4 leukemia 93.4%
